In PubChem BioAssay:
Values without a mark were called inactive. Activity calls are given as the source filed them.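 Rule for the calls, unless noted: active = compound that reduces growth-factor-driven endothelial tube area in a mixed cell culture, no cutoff stated; inactive = the rest.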

Experiment: inhibition of endothelial tube formation, primary screen, imaging, VEGF stimulated, CD31 staining, tube area, NPC library (AID 1117340)
Conditions: VEGF-stimulated ADSC/ECFC co-culture, at 10 µM, active compounds read high

Row | Compound | tube area decrease
1 | CNC(=O)Oc1cccc2ccccc12 | 41.9% (active)
2 | C1CN2CCC1CC2 | 9.8%
3 | Cc1nnc2n1-c1sc(CCc3ccc(CC(C)C)cc3)cc1C(c1ccccc1Cl)=NC2C (configuration not stated) | 48.1% (active)
4 | CCC1(c2ccccc2)C(=O)N(COC)C(=O)N(COC)C1=O | 4%
5 | C[C@@]12CCCCC[C@@H](Cc3ccc(O)cc31)[C@H]2N | 8.5%
6 | CCN(CC)C(=O)N[C@@H]1C=C2c3cccc4[nH]cc(c34)C[C@@H]2N(C)C1 | -8.2%
7 | O=C(NC(O)C(Cl)(Cl)Cl)NC(O)C(Cl)(Cl)Cl (configuration not stated) | 1.1%
8 | CCCCCCCCCCCCNCCNCCNCC(=O)O | 74.7% (active)
9 | O=C(N[C@H]1N=C(c2ccccc2F)c2cccc3c2N(CC3)C1=O)c1cc2ccccc2[nH]1 | 8.5%
10 | CCOP(=S)(OCC)O/N=C(\C#N)c1ccccc1 | -2.3%
11 | OCCOc1ccccc1 | 8.6%
12 | Cc1c(Cl)c(=O)oc2cc(OP(=O)(OCCCl)OCCCl)ccc12 | 14.4%
13 | CCCN(CCC)C(=O)Cc1c(-c2ccc(Cl)cc2)nc2ccc(Cl)cn12 | -7.3%
14 | O=C(CCl)c1ccc(Cl)cc1Cl | 104% (active)
15 | COP(=S)(OC)Oc1ccc(S(=O)(=O)N(C)C)cc1 | -6.5%
16 | Nc1ccccc1C(=O)OCC(O)CO (configuration not stated) | 21.1%
17 | C[N+]1(CCF)[C@@H]2CC[C@H]1CC(OC(=O)C(O)(c1ccccc1)c1ccccc1)C2 (some centres not stated) | 16.4%
18 | Nc1ccccc1 | -9.5%

Row | Compound | tube area decrease
19 | CCOC(=O)NC(O)C(Cl)(Cl)Cl (configuration not stated) | -20.4%
20 | Oc1ccc(Cl)cc1Cc1ccccc1 | 4.6%
21 | C[C@]12C[C@@H]3S[C@H]3C[C@@H]1CC[C@H]1[C@H]3CC[C@@H](O)[C@@]3(C)CC[C@@H]12 | 10.4%
22 | C[C@]12CC[C@H]3[C@@H](CCC4=CC(=O)CC[C@@H]43)[C@@H]1CC[C@@H]2OC(=O)CCc1ccco1 | 47.2% (active)
23 | O=C1OC(c2ccc(O)c(S(=O)(=O)O)c2)(c2ccc(O)c(S(=O)(=O)O)c2)c2c(Br)c(Br)c(Br)c(Br)c21 | -6.3%
24 | COc1cc(CC#N)cc(OC)c1OC | 36.1%
25 | CC(C)=CC1C(C(=O)OCN2C(=O)C3=C(CCCC3)C2=O)C1(C)C (configuration not stated) | 16%
26 | COP(=S)(OC)Oc1ccc(S(N)(=O)=O)cc1 | -30.3%
27 | CN1C2CCC(C)(C)C1CC(OC(=O)C(O)(c1cccs1)c1cccs1)C2 (configuration not stated) | 4.7%
28 | C[C@]12CC[C@H]3[C@@H](CC=C4C[C@@H](O)CC[C@@]43C)[C@@H]1CC[C@@H]2O | -14.6%
29 | CN1CCC(O)(c2ccc(F)cc2)C(C(=O)c2ccc(F)cc2)C1 (configuration not stated) | 18%
30 | CC(=O)O[C@H]1C[C@H](O[C@H]2[C@@H](O)C[C@H](O[C@@H]3[C@@H](O)C[C@H](O[C@H]4CC[C@@]5(C)[C@H](CC[C@@H]6[C@H]5C[C@@H](O)[C@]5(C)[C@@H](C7=CC(=O)OC7)CC[C@]65O)C4)O[C@@H]3C)O[C@@H]2C)O[C@H](C)[C@H]1O[C@@H]1O[C@H](CO)[C@@H](O)[C@H](O)[C@@H]1O | 108% (active)
31 | CNC(C)[C@@H](O)c1ccc(O)cc1 (some centres not stated) | -8.3%
32 | CCOC(=O)C(c1c(O)c2ccccc2oc1=O)c1c(O)c2ccccc2oc1=O | -8.4%
33 | COC(=O)c1cncn1C(C)c1ccccc1 (configuration not stated) | -14.8%
34 | ClCCCN1CCN(c2cccc(Cl)c2)CC1 | -11.1%
35 | CC(C(O)c1ccccc1)N(C)C/C=C/c1ccccc1 (configuration not stated) | 54.6% (active)
36 | O=c1[nH]c2ccccc2n1C1CCNCC1 | -5.4%

Experiment: glucagon-like peptide 1 release enhancers, primary assay, NCI-H716 cell line, NPC library (AID 1117341;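 active = compound raises GLP1 secretion from the human gut endocrine cells, with no numeric limit stated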; note: reference of the scale not given here)
Conditions: NCI-H716 cells, at 10 µM, active compounds read high

Row | Compound | GLP1 secretion stimulation
37 | CNC(=O)Oc1cccc2ccccc12 | -5.4%
38 | C1CN2CCC1CC2 | 6.5%
39 | Cc1nnc2n1-c1sc(CCc3ccc(CC(C)C)cc3)cc1C(c1ccccc1Cl)=NC2C (configuration not stated) | 20.1% (active)
40 | CCC1(c2ccccc2)C(=O)N(COC)C(=O)N(COC)C1=O | 1.4%
41 | C[C@@]12CCCCC[C@@H](Cc3ccc(O)cc31)[C@H]2N | -2.3%
42 | CCN(CC)C(=O)N[C@@H]1C=C2c3cccc4[nH]cc(c34)C[C@@H]2N(C)C1 | -1%
43 | O=C(NC(O)C(Cl)(Cl)Cl)NC(O)C(Cl)(Cl)Cl (configuration not stated) | 0.1%
44 | CCCCCCCCCCCCNCCNCCNCC(=O)O | 2.6%
45 | O=C(N[C@H]1N=C(c2ccccc2F)c2cccc3c2N(CC3)C1=O)c1cc2ccccc2[nH]1 | 1.8%
46 | CCOP(=S)(OCC)O/N=C(\C#N)c1ccccc1 | -1.1%
47 | OCCOc1ccccc1 | 3.7%
48 | Cc1c(Cl)c(=O)oc2cc(OP(=O)(OCCCl)OCCCl)ccc12 | -2.3%
49 | CCCN(CCC)C(=O)Cc1c(-c2ccc(Cl)cc2)nc2ccc(Cl)cn12 | -2.3%
50 | O=C(CCl)c1ccc(Cl)cc1Cl | -6.4%
51 | COP(=S)(OC)Oc1ccc(S(=O)(=O)N(C)C)cc1 | -1.2%
52 | Nc1ccccc1C(=O)OCC(O)CO (configuration not stated) | -1.2%
53 | C[N+]1(CCF)[C@@H]2CC[C@H]1CC(OC(=O)C(O)(c1ccccc1)c1ccccc1)C2 (some centres not stated) | 4.4%
54 | Nc1ccccc1 | 1.1%

Row | Compound | GLP1 secretion stimulation
55 | CCOC(=O)NC(O)C(Cl)(Cl)Cl (configuration not stated) | 0.8%
56 | Oc1ccc(Cl)cc1Cc1ccccc1 | 38% (active)
57 | C[C@]12C[C@@H]3S[C@H]3C[C@@H]1CC[C@H]1[C@H]3CC[C@@H](O)[C@@]3(C)CC[C@@H]12 | -4.2%
58 | C[C@]12CC[C@H]3[C@@H](CCC4=CC(=O)CC[C@@H]43)[C@@H]1CC[C@@H]2OC(=O)CCc1ccco1 | -3.2%
59 | O=C1OC(c2ccc(O)c(S(=O)(=O)O)c2)(c2ccc(O)c(S(=O)(=O)O)c2)c2c(Br)c(Br)c(Br)c(Br)c21 | 6.8%
60 | COc1cc(CC#N)cc(OC)c1OC | 4.1%
61 | CC(C)=CC1C(C(=O)OCN2C(=O)C3=C(CCCC3)C2=O)C1(C)C (configuration not stated) | -0.5%
62 | COP(=S)(OC)Oc1ccc(S(N)(=O)=O)cc1 | 1.6%
63 | CN1C2CCC(C)(C)C1CC(OC(=O)C(O)(c1cccs1)c1cccs1)C2 (configuration not stated) | -0.7%
64 | C[C@]12CC[C@H]3[C@@H](CC=C4C[C@@H](O)CC[C@@]43C)[C@@H]1CC[C@@H]2O | -6%
65 | CN1CCC(O)(c2ccc(F)cc2)C(C(=O)c2ccc(F)cc2)C1 (configuration not stated) | 4.8%
66 | CC(=O)O[C@H]1C[C@H](O[C@H]2[C@@H](O)C[C@H](O[C@@H]3[C@@H](O)C[C@H](O[C@H]4CC[C@@]5(C)[C@H](CC[C@@H]6[C@H]5C[C@@H](O)[C@]5(C)[C@@H](C7=CC(=O)OC7)CC[C@]65O)C4)O[C@@H]3C)O[C@@H]2C)O[C@H](C)[C@H]1O[C@@H]1O[C@H](CO)[C@@H](O)[C@H](O)[C@@H]1O | -0.9%
67 | CNC(C)[C@@H](O)c1ccc(O)cc1 (some centres not stated) | -5%
68 | CCOC(=O)C(c1c(O)c2ccccc2oc1=O)c1c(O)c2ccccc2oc1=O | -0.8%
69 | COC(=O)c1cncn1C(C)c1ccccc1 (configuration not stated) | 1.6%
70 | ClCCCN1CCN(c2cccc(Cl)c2)CC1 | 1.5%
71 | CC(C(O)c1ccccc1)N(C)C/C=C/c1ccccc1 (configuration not stated) | -3.2%
72 | O=c1[nH]c2ccccc2n1C1CCNCC1 | 1.9%
